This is an account of results in PubChem BioAssay.

Records with an inconclusive call do not appear. Activity calls are given as the source filed them.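 How the source made its calls, unless noted: active means normalized viability below 100% at a tested concentration; inactive means the rest.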

Assay [1] is described as follows: growth inhibition of DIPG glioma cells, dose response, cell-based, SU-DIPG-XVII, MIPE5.0, CellTiter-Glo, qHTS (AID 1347060; cut-off not given, nearly all actives have AC50 up to about 26 µM;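 on AC50: cells exposed to compound for 48 hours before viability readout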). The note with it: SU-DIPG-XVII viability, CellTiter-Glo ATP luminescence. (In general: ATP-based viability assays read luminescence as a measure of living cells.)
Assay [2] is described as follows: growth inhibition of DIPG glioma cells, dose response, cell-based, SU-DIPG-XIII, MIPE4.0, CellTiter-Glo, qHTS (AID 1347061; cut-off not given, nearly all actives have AC50 up to about 37 µM;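 further: cells exposed to compound for 48 hours before readout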). The note with it: SU-DIPG-XIII viability, CellTiter-Glo ATP luminescence.
Assay [3] is described as follows: growth inhibition of DIPG glioma cells, dose response, cell-based, JHH-DIPG-1, MIPE4.0, CellTiter-Glo, qHTS (AID 1347062; cut-off not given, nearly all actives have AC50 up to about 27 µM;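 on AC50: cells exposed to compound for two days before readout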). The note with it: JHH-DIPG-1 viability, CellTiter-Glo ATP luminescence.
The nature of assay [4]: growth inhibition of DIPG glioma cells, dose response, cell-based, SU-DIPG-IV, MIPE4.0, CellTiter-Glo, qHTS (AID 1347063; cut-off not given, nearly all actives have AC50 up to about 30 µM;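 further: compound exposure lasted 48 hours before the viability readout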). The conditions noted are these: SU-DIPG-IV viability, CellTiter-Glo ATP luminescence.
Assay [5] in a line: growth inhibition of DIPG glioma cells, dose response, cell-based, SU-DIPG-XIII, MIPE5.0, CellTiter-Glo, qHTS (AID 1347064; cut-off not given, nearly all actives have AC50 up to about 23 µM;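 on AC50: cells exposed to compound for 48 hours before the viability read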). The conditions noted are these: SU-DIPG-XIII viability, CellTiter-Glo ATP luminescence.
A short description of assay [6]: viability loss in pontine glioma line – cell-based, SU-DIPG-XXV, MIPE5.0, CellTiter-Glo, qHTS, dose response (AID 1347065; cut-off not given, nearly all actives have AC50 up to about 26 µM;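 further: cells exposed to compound for 48 hours before ATP readout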). The note with it: CellTiter-Glo ATP luminescence.
Assay [7] can be described thus: SU-DIPG-VI glioma cell viability, MIPE4.0 library, CellTiter-Glo luminescence, qHTS (AID 1347066; cut-off not given, nearly all actives have AC50 up to about 30 µM;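 further: cells exposed to compound for 48 hours before readout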). The note with it: CellTiter-Glo ATP luminescence.
The nature of assay [8]: JHH-DIPG-1 glioma cell viability, MIPE5.0 library, CellTiter-Glo luminescence, qHTS (AID 1347067; cut-off not given, nearly all actives have AC50 up to about 26 µM;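 further: cells exposed to compound for 48 hours before readout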). The conditions noted are these: JHH-DIPG-1 glioma viability, CellTiter-Glo ATP luminescence.
Assay [9] can be described thus: SU-DIPG-XXV glioma cell viability, MIPE5.0 library, qHTS (AID 1347068; cut-off not given, nearly all actives have IC50 up to about 30 µM;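 on IC50: cells exposed to compound for 48 hours before viability readout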).
Assay [10] in a line: sensitizers of A549 cells to miR-34 induction, primary screen, imaging, A549 dox-inducible miR-34, nuclei and caspase counts (AID 1347080;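 active means compounds whose cell count with miR-34 switched on is under 0.7 times the count with it off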). The conditions noted are these: A549 miR-34 inducible, Hoechst nuclei count, 48 h.
A short description of assay [11]: survival rescue of mitochondrial mutant cells in low glucose, primary screen, MELAS cybrids, Rieske KO mouse fibroblasts, CellTiter-Glo (AID 1508586;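 active means mean z-score across replicates of 1.96 or higher in either the MELAS or the Rieske mutant cell line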;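 further: z relative to plate mean and SD of compound and empty wells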).
Assay [12] in a line: modifiers of HSF1 nuclear foci, imaging, Selleck Cancer Library (AID 1347162; in the data active means plate-normalised HSF1 focus index below about 0.46). The conditions noted are these: human cells, at 10 µM; SSMD: measured here: HSF1 foci SSMD mean; cell count: measured here: cell number; plate-normalised HSF1 focus index: stronger effect = lower value.
The nature of assay [13]: ovarian cancer cell viability with rucaparib, profiling panel, oncology-focused library, rucaparib conditional (AID 1508598). The conditions noted are these: patient-derived ovarian cancer cells, CellTiter-Glo viability, 144 h, stronger effect = lower value.
[14] abbreviates: stronger effect = lower value, cell number ratio, induced over uninduced.
Setting [15] is: measured here: relative caspase fold change +Dox/-Dox.
The mark [16] stands for this setting: measured here: total cells with miR-34 induction, stronger effect = lower value.
The mark [17] stands for this setting: measured here: total cells without miR-34 induction.
The mark [18] stands for this setting: MELAS cybrid survival, CellTiter-Glo 48 h, stronger effect = higher value.
Setting [19] is: Rieske KO mouse fibroblast survival, CellTiter-Glo 72 h.

In the case of `O=C(NC1CCOCC1)c1ccc(-c2cc(-c3cn[nH]c3-c3ccccn3)ccn2)cc1`, the outcome in assay [1], in [2], in assay [3], in [4], in assay [5] and in assay [6] was inactive. For the same compound, the result in assay [7], in [8] and in assay [9] was inactive. In addition, the figures for the fold change in [10] (setting [14]) and in assay [10] (setting [15]) were 0.83 (inactive) and 0.736, respectively. Besides, the cell count stood at 8800 in assay [10] (setting [16]) and 10600 in assay [10] (setting [17]). Moreover, the z-score was -0.384 (inactive) in assay [11] (setting [18]) and 0.682 in assay [11] (setting [19]).

The AC50 is the concentration giving half of the maximal activity seen. One may read the IC50 as the concentration at which inhibition is half-maximal. What is called viability is a read-out of living cells in per cent, often relative to untreated cells. Regarding `CCC[C@H](NC(=O)/C(C#N)=C/c1cccc(Br)n1)c1ccccc1`, the AC50 is 3.32 µM (active) in assay [1]; 26.4 µM (active) in assay [2]; 3.32 µM (active) in assay [3]; 2.35 µM (active) in assay [4]; 3.32 µM (active) in assay [5]; 2.63 µM (active) in assay [6]. Also, the figures for the AC50 in assay [7] and in assay [8] were 9.35 µM (active) and 4.68 µM (active), respectively. The IC50 in [9] is 16.6 µM (active). In assay [12], this compound came in with an SSMD of -18.6. This compound had a cell count in assay [12] of 6540. Moreover, the plate-normalised HSF1 focus index in [12] was 0.0433 (active). The viability in [13] (at 0.000305 µM, OCI-C5x cells, with rucaparib 10 µM, 100% = cells with rucaparib alone) was 119% (inactive); in assay [13] (at 0.000305 µM, OCI-C5x cells, without rucaparib) it was 122% (inactive); in assay [13] (at 0.000305 µM, OCI-P5x cells, with rucaparib 20 µM, 100% = cells with rucaparib alone) it was 94.8% (active); in assay [13] (at 0.000305 µM, OCI-P5x cells, without rucaparib) it was 113% (inactive); in assay [13] (at 0.00122 µM, OCI-C5x cells, with rucaparib 10 µM, 100% = cells with rucaparib alone), 114% (inactive); in assay [13] (at 0.00122 µM, OCI-C5x cells, without rucaparib), 137% (inactive). Also, the viability in assay [13] (at 0.00122 µM, OCI-P5x cells, with rucaparib 20 µM, 100% = cells with rucaparib alone) was 95.1% (active); in assay [13] (at 0.00122 µM, OCI-P5x cells, without rucaparib), 111% (inactive); in assay [13] (at 0.00488 µM, OCI-C5x cells, with rucaparib 10 µM, 100% = cells with rucaparib alone), 121% (inactive); in assay [13] (at 0.00488 µM, OCI-C5x cells, without rucaparib), 137% (inactive); in assay [13] (at 0.00488 µM, OCI-P5x cells, with rucaparib 20 µM, 100% = cells with rucaparib alone), 98.7% (active); in assay [13] (at 0.00488 µM, OCI-P5x cells, without rucaparib) it was 114% (inactive). Also, the viability is 111% (inactive) in assay [13] (at 0.0195 µM, OCI-C5x cells, with rucaparib 10 µM, 100% = cells with rucaparib alone); 135% (inactive) in assay [13] (at 0.0195 µM, OCI-C5x cells, without rucaparib); 104% (inactive) in assay [13] (at 0.0195 µM, OCI-P5x cells, with rucaparib 20 µM, 100% = cells with rucaparib alone); 110% (inactive) in assay [13] (at 0.0195 µM, OCI-P5x cells, without rucaparib); 108% (inactive) in assay [13] (at 0.0781 µM, OCI-C5x cells, with rucaparib 10 µM, 100% = cells with rucaparib alone); 128% (inactive) in assay [13] (at 0.0781 µM, OCI-C5x cells, without rucaparib). Besides, the viability is 104% (inactive) in assay [13] (at 0.0781 µM, OCI-P5x cells, with rucaparib 20 µM, 100% = cells with rucaparib alone); 128% (inactive) in assay [13] (at 0.0781 µM, OCI-P5x cells, without rucaparib); 126% (inactive) in assay [13] (at 0.313 µM, OCI-C5x cells, with rucaparib 10 µM, 100% = cells with rucaparib alone); 134% (inactive) in [13] (at 0.313 µM, OCI-C5x cells, without rucaparib); 102% (inactive) in assay [13] (at 0.313 µM, OCI-P5x cells, with rucaparib 20 µM, 100% = cells with rucaparib alone); 123% (inactive) in assay [13] (at 0.313 µM, OCI-P5x cells, without rucaparib). The viability was 106% (inactive) in assay [13] (at 1.25 µM, OCI-C5x cells, with rucaparib 10 µM, 100% = cells with rucaparib alone); 141% (inactive) in assay [13] (at 1.25 µM, OCI-C5x cells, without rucaparib); 46.8% (active) in [13] (at 1.25 µM, OCI-P5x cells, with rucaparib 20 µM, 100% = cells with rucaparib alone); 111% (inactive) in assay [13] (at 1.25 µM, OCI-P5x cells, without rucaparib); 8.18% (active) in [13] (at 5 µM, OCI-C5x cells, with rucaparib 10 µM, 100% = cells with rucaparib alone); 102% (inactive) in [13] (at 5 µM, OCI-C5x cells, without rucaparib). Besides, the viability is 2.03% (active) in assay [13] (at 5 µM, OCI-P5x cells, with rucaparib 20 µM, 100% = cells with rucaparib alone) and 8.95% (active) in assay [13] (at 5 µM, OCI-P5x cells, without rucaparib).

In the case of `CCOC(=O)N1CCN(/[N+]([O-])=N/Oc2ccc([N+](=O)[O-])cc2[N+](=O)[O-])CC1`, the AC50 in assay [1] is 16.6 µM (active); in assay [3], 5.9 µM (active); in assay [4], 4.18 µM (active); in [5], 4.17 µM (active); in assay [6], 3.32 µM (active); in [7], 10.5 µM (active). In assay [8], the AC50 is 4.17 µM (active). In addition, in assay [2], the call was inactive. For the same compound, the IC50 in assay [9] was 23.5 µM (active). Moreover, the fold change in [10] (setting [14]) was 1.15 (inactive); in assay [10] (setting [15]), 1.4. The cell count in [10] (setting [16]) is 2110; in assay [10] (setting [17]) it was 1840.

On to `O=C(c1ccc(C(=O)N2CCC(N3CCCC3)CC2)c(Nc2ccccc2)c1)N1CCC(N2CCCC2)CC1`, for which the outcome in [1], in [2], in [3], in [4], in assay [5] and in [6] was inactive. Moreover, the result in [7], in [8] and in [9] was inactive. The values for the fold change in assay [10] (setting [14]) and in [10] (setting [15]) were 0.897 (inactive) and 1.63, respectively. Moreover, the values for the cell count in assay [10] (setting [16]) and in assay [10] (setting [17]) were 8000 and 8920, respectively. Also, the z-score in assay [11] (setting [18]) was -0.111 (inactive); in assay [11] (setting [19]), -0.294.
